Records with an inconclusive call do not appear. A call without a number means that no potency is given here. Active and inactive are the calls of the source. The call rests on the fitted dose curve; in most records, active means well fitted cell-killing curve with a large enough effect; inconclusive means small, poorly fitted or top-dose-only effect; inactive means flat fitted curve, though single readings scatter.
Potency means the concentration at half of the fitted maximal effect.

A short description of this assay: qHTS of pediatric cancer cell lines to identify multiple opportunities for drug repurposing: Primary screen for U-2 OS cells (AID 1347096). Further: nearly all actives have a fitted effect of over 50% in size. As to conditions: U-2 OS viability, CellTiter-Glo luminescence, 48 h; series mostly up to 46 µM. The method, boiled down:
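Viability after 48 h compound treatment at 37C, 500-1,000 cells/well, read as ATP luminescence with CellTiter-Glo. Primary screens used 11-point (MIPE, 0.78 nM-46 µM) or 8-point (NPC, 0.59 nM-46 µM) final concentrations; follow-up screens used 11-point dilutions.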
(In qHTS, concentration-response curves come from the screen itself.)
As for `C=CC(=O)N1CCC[C@@H](n2nc(-c3ccc(Oc4ccccc4)cc3)c3c(N)ncnc32)C1`, the Potency entry was “inactive”. Consider `CC(C)c1ccccc1Cc1cc(C(=O)Nc2ccc(S(=O)(=O)c3ccccc3C(C)(C)C)cc2)c(O)c(O)c1O`, for which the Potency result is “inactive”. In the case of `Cc1cc(Nc2cc(N3CCN(C)CC3)nc(C=Cc3ccccc3)n2)n[nH]1` it was 34 µM (active). `Cc1nc(Nc2n[nH]c3c2CN(C(=O)N[C@H](CN(C)C)c2ccccc2)C3(C)C)c2sccc2n1`: the Potency was 9.35 µM (active). To `Cc1cnc(-c2cnc(NCCNc3ccc(C#N)cn3)nc2-c2ccc(Cl)cc2Cl)[nH]1` belongs “inactive”; to `CC=C1NC(=O)[C@H]2CSSCCC=C[C@H](CC(=O)N[C@H](C(C)C)C(=O)N2)OC(=O)[C@H](C(C)C)NC1=O`, 0.0296 µM (active). In the case of `Cn1c(CNc2ccc(C(=N)N)cc2)nc2cc(C(=O)N(CCC(=O)O)c3ccccn3)ccc21` it was “inactive”; in that of `Cc1ccc(C(=O)Nc2cccc(C(F)(F)F)c2)cc1-c1ccc2nc(NCCN3CCOCC3)ncc2c1`, “inactive”. To `NC(=O)c1cccc2cn(-c3ccc([C@@H]4CCCNC4)cc3)nc12` belongs “inactive”; to `Nc1nc(Nc2ccc(S(N)(=O)=O)cc2)nn1C(=O)c1c(F)cccc1F`, “inactive”.

With `COc1cc2c(NC3CCN(C(C)C)CC3)nc(C3CCCCC3)nc2cc1OCCCN1CCCC1`, the Potency entry was “inactive”. To `COc1c(N2C[C@@H]3CCCN[C@H]3C2)c(F)cc2c(=O)c(C(=O)O)cn(C3CC3)c12` belongs “inactive”. To `COc1ccc(-c2cc3c(C)nc(N)nc3n(C3CCC(OCCO)CC3)c2=O)cn1` (configuration not stated) belongs 0.469 µM (active); to `O=C(O)CO.[NH2-].[NH2-].[Pt+2]`, “inactive”; to `CN1CCN(Cc2ccc(NC(=O)Nc3ccc(Oc4cc(NC(=O)C5CC5)ncn4)cc3)cc2C(F)(F)F)CC1`, “inactive”. To `COc1ccc(C(=O)CC2(O)C(=O)Nc3c(Cl)ccc(Cl)c32)cc1` (configuration not stated) belongs “inactive”; to `CC(C)(O)CCc1ccc(OCc2cc(-c3cccc(OC(F)F)c3)c3ncccc3c2)cc1`, “inactive”.

The values above are taken from PubChem BioAssay (NCATS).
